Results taken from PubChem BioAssay (EPA / NIEHS).
Results filed as inconclusive are left out. Calls of active or inactive are those of the source. The calls were made as follows: active = hit-call score of the fitted dose curve at least 0.9, where 1 is the maximum; inconclusive = response in the unintended direction; inactive = score below 0.9.

What was measured:
[1] = target: bovine Estrogen Receptor (ER), ESR1 (gene 407238) (UniProt P49884); assay: NVS_NR_bER: NovaScreen (NVS) Nuclear Receptor Binding Assay for bovine Estrogen Receptor (ER) (AID 2283345);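 also: actives lower the bound radioligand count which means they displace the ER ligand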
Sequence of bovine Estrogen Receptor (ER), ESR1 (gene 407238) (P49884 whole entry, looked up): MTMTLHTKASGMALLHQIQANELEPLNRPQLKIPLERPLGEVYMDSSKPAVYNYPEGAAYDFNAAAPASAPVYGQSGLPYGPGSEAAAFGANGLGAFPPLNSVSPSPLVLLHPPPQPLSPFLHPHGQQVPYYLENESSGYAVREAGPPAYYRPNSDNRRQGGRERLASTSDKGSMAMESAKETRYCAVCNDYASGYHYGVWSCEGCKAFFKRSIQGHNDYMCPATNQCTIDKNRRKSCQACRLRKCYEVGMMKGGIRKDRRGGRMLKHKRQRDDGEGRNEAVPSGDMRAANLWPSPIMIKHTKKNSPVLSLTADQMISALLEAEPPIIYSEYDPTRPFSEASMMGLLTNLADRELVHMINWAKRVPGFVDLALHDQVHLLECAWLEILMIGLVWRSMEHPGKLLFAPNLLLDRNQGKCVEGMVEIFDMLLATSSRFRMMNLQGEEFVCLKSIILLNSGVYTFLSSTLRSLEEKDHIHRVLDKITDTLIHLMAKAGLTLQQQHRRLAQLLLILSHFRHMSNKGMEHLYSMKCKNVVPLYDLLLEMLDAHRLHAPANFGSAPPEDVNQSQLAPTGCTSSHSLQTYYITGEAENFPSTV
Method in brief: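 Cell-free radioligand binding with receptor from bovine uterine membranes, read by scintillation counting 18 h after dosing. Loss of specific binding was scored against DMSO; primary screen at 25 uM in duplicate, actives then run as concentration series.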

[2] = target: Estrogen receptor (Homo sapiens) (UniProt P03372); assay: OT_ER_ERaERa_1440: Odyssey Thera (OT) 24-hour HEK293T Protein-Complementation Assay for Estrogen Receptor-alpha/-alpha Homodimer (AID 2283349);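 also: hits raise fluorescence above DMSO for agonists and antagonists alike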
Sequence of Estrogen receptor (Homo sapiens) (P03372 whole entry, looked up, the tested form may be a part): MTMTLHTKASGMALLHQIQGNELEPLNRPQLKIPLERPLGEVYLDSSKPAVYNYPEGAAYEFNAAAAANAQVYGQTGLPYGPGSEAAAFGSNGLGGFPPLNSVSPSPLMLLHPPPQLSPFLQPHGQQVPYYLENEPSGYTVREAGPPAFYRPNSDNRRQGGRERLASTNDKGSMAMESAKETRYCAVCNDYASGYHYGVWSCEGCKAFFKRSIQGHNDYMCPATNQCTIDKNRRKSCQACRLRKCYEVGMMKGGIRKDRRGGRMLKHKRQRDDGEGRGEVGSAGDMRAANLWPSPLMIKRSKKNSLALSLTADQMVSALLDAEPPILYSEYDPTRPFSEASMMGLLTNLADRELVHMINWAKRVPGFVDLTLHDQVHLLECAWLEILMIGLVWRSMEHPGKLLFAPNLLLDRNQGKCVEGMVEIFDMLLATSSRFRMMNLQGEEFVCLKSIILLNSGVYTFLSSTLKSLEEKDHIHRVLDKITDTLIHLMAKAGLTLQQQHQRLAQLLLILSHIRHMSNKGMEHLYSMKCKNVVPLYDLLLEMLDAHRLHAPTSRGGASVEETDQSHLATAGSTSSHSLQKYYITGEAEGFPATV
Method in brief: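 Readout is the rise in mean fluorescence from reporter fragment complementation when ERα LBD (aa 310-547) units dimerize in HEK293T cells. Measured 24 h after dosing and analysed as increase over DMSO control.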

[3] = target: Estrogen receptor (Homo sapiens) (UniProt P03372); assay: OT_ER_ERaERa_0480: Odyssey Thera (OT) 8-hour HEK293T Protein-Complementation Assay for Estrogen Receptor-alpha/-alpha Homodimer (AID 2283351);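 also: rise in fluorescence from reassembled reporter fragments on ERα LBD homodimer in nucleus or whole cell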
Method in brief: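 The readout is complementation of fragments fused to the human ER alpha ligand-binding domain (aa 310-547), stably expressed in HEK293T cells. After 8 h of exposure, the increase in nuclear/cytoplasmic fluorescence was measured by laser scanning cytometry and fitted relative to DMSO.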

[4] = target: T1, Estrogen receptor (Homo sapiens) + Estrogen receptor beta (Homo sapiens) (UniProt P03372+Q92731); assay: OT_ER_ERaERb_0480: Odyssey Thera (OT) 8-hour HEK293T Protein-Complementation Assay for Estrogen Receptor-alpha/-beta Heterodimer (AID 2283352)
T1 sequence (P03372 whole entry, looked up): as the sequence (P03372 whole entry, looked up, the tested form may be a part) above
T1 sequence (Q92731 whole entry, looked up): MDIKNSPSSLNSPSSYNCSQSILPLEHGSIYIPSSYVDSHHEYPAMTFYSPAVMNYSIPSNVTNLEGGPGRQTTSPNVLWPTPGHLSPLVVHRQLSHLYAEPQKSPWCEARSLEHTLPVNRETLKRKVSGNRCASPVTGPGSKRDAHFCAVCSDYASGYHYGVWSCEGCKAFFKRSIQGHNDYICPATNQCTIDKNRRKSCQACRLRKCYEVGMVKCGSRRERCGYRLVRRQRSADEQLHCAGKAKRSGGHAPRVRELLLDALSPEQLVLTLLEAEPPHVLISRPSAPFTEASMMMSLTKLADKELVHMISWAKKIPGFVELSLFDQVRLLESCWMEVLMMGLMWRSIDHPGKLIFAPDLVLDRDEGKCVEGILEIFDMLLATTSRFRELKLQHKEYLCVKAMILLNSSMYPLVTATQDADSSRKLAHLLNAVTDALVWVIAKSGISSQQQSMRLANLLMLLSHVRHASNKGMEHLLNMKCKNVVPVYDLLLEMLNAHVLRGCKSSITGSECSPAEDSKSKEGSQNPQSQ
Method in brief: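 Compound added to HEK293T cells carrying split-reporter-tagged ER-alpha and ER-beta LBDs, incubated 8 hours, then imaged by laser scanning cytometer. Signal rise in nucleus, or nucleus and cytoplasm, over vehicle was fitted in the positive direction.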

[5] = target: T1, Estrogen receptor (Homo sapiens) + Estrogen receptor beta (Homo sapiens); assay: OT_ER_ERaERb_1440: Odyssey Thera (OT) 24-hour HEK293T Protein-Complementation Assay for Estrogen Receptor-alpha/-beta Homodimer (AID 2283356);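 also: heteromer of ER alpha and ER beta binding domains; hits raise reporter fluorescence and both agonists and antagonists give an increase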
Method in brief: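 Stable HEK293T PCA line, ERα LBD 310-547 + ERβ LBD 263-489 fused to reporter fragments; 24 h treatment; fluorescence read by laser scanning cytometry; positive fitting direction relative to DMSO.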

[6] = target: Estrogen receptor beta (Homo sapiens) (UniProt Q92731); assay: OT_ER_ERbERb_0480: Odyssey Thera (OT) 8-hour HEK293T Protein-Complementation Assay for Estrogen Receptor-beta/-beta Homodimer (AID 2283357);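 also: active means signal gain over DMSO baseline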
Sequence of Estrogen receptor beta (Homo sapiens) (Q92731 whole entry, looked up, the tested form may be a part): as the sequence (Q92731 whole entry, looked up) above
Method in brief: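 Readout: increase in mean fluorescence intensity (nucleus for agonists; nucleus plus cytoplasm for antagonists) relative to DMSO, from a reporter-fragment complementation of human ER-beta LBD homodimer in HEK293T cells dosed 8 hours.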

[7] = target: Estrogen receptor (Homo sapiens) (UniProt P03372); assay: NVS_NR_hER: NovaScreen (NVS) Nuclear Receptor Binding Assay for human Estrogen Receptor (ER) (AID 2283348)
Method in brief: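 Cell-free radioligand binding with protein extracted from MCF7 cells; scintillation counting 18 hours after dosing. Loss of signal versus DMSO baseline read as displacement; primary single-concentration screen at 25 uM in duplicate, actives retested in concentration series.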

[8] = target: chimpanzee Androgen Receptor (AR), AR (gene 747460) (UniProt O97775); assay: NVS_NR_cAR: NovaScreen (NVS) Nuclear Receptor Binding Assay for chimpanzee Androgen Receptor (AR) (AID 2283346);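 also: radioligand displacement from AR measured by scintillation counting in a cell-free assay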
Sequence of chimpanzee Androgen Receptor (AR), AR (gene 747460) (O97775 whole entry, looked up): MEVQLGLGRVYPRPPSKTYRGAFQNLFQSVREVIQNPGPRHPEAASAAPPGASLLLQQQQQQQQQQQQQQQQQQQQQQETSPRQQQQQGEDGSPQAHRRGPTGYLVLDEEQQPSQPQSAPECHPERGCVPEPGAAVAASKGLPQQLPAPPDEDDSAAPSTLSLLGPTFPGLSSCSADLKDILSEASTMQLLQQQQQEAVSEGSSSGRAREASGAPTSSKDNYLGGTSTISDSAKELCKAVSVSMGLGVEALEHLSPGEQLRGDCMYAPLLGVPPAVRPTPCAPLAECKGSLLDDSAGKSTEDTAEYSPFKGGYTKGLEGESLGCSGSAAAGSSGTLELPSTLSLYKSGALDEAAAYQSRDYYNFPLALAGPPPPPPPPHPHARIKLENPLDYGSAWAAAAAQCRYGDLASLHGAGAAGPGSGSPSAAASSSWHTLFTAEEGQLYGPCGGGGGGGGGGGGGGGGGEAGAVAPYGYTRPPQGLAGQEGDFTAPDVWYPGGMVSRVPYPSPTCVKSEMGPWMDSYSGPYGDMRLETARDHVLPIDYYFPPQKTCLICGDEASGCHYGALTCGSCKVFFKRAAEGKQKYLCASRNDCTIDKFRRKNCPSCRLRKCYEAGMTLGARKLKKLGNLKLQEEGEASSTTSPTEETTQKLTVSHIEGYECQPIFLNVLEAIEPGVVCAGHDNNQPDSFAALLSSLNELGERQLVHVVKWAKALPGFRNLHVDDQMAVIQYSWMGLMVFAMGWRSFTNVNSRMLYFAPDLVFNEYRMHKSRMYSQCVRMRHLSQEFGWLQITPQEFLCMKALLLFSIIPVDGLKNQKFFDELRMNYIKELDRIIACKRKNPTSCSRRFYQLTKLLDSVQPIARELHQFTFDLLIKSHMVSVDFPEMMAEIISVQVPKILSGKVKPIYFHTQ
Method in brief: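 Cell-free radioligand displacement using receptor protein extracted from Sf9/Sf21 cells; bound radioligand measured by scintillation counting 72 hours after chemical dosing. Loss of signal versus DMSO baseline indicates binding; primary screen single-concentration in duplicate at 25 uM, actives followed in concentration series.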

[9] = target: Retinoic acid receptor alpha (Homo sapiens) (UniProt P10276); assay: NVS_NR_hRAR_Antagonist: NovaScreen (NVS) Nuclear Receptor Binding Assay for human Retinoic Acid Alpha Receptor Antagonism (RAR) (AID 2283358)
Sequence of Retinoic acid receptor alpha (Homo sapiens) (P10276 whole entry, looked up): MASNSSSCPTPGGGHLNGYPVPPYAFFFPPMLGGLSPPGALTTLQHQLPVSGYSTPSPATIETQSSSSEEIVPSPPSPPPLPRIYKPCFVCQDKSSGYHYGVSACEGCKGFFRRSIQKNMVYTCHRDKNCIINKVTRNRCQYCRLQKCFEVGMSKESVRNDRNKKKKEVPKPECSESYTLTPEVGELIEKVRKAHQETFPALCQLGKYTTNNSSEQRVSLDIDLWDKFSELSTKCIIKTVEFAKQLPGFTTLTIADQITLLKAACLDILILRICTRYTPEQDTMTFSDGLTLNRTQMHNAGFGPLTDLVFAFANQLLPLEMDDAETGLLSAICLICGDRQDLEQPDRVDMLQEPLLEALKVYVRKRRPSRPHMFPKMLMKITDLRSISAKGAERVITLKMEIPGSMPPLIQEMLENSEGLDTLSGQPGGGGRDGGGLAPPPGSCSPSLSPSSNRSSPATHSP
Method in brief: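 Cell-free TR-FRET binding assay on extracted receptor protein, run in antagonist mode; signal read 2 hours after chemical dosing. Loss of signal was fitted relative to DMSO baseline. Screened at 25 uM in duplicate, actives followed up in concentration series.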

[10] = target: Androgen Receptor/SRC-1 Co-activator, AR (gene 367) (UniProt P10275); assay: OT_AR_ARSRC1_0480: Odyssey Thera (OT) 8-hour HEK293T Protein-Complementation Assay for Androgen Receptor/SRC-1 Co-activator (AID 2283354);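 also: hits raise the complementation signal above DMSO so AC50 marks enhancers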
Sequence of Androgen Receptor/SRC-1 Co-activator, AR (gene 367) (P10275 whole entry, looked up, the tested form may be a part): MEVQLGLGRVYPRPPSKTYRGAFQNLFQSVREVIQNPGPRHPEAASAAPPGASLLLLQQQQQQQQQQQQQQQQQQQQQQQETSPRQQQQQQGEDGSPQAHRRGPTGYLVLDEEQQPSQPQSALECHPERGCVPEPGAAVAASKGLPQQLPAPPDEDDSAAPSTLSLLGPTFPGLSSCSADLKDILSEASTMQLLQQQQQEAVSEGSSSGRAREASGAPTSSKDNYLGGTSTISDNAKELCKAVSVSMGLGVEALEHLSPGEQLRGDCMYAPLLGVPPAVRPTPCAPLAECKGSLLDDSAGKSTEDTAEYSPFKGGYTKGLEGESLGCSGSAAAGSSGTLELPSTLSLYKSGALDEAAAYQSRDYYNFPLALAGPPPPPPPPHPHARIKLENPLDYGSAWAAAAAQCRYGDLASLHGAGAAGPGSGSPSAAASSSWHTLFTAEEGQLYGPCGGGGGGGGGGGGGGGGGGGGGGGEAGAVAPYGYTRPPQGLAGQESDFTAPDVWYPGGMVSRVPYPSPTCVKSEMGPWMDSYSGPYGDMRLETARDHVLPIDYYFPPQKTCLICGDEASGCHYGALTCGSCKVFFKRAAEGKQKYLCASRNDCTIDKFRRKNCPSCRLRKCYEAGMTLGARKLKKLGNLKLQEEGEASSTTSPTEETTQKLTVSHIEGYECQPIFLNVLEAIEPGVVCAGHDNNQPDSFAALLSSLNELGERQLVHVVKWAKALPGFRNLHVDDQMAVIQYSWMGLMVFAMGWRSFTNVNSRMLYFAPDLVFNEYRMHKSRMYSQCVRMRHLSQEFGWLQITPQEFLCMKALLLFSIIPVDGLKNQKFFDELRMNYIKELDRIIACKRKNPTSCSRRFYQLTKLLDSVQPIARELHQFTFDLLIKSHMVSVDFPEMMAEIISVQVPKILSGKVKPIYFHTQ
Method in brief: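 HEK293T cells stably expressing AR and SRC-1 fused to split Venus YFP fragments via (Gly4Ser)2 linkers were read 8 h after compound dosing. Complementation was imaged at 488 and 635nm, and nuclear/cytoplasmic fluorescence ratio (488nm) was taken over ≥400 cells; gain-of-signal versus DMSO.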

[11] = target: rat Mineralocorticoid Receptor (MR), Nr3c2 (gene 25672) (UniProt P22199); assay: NVS_NR_rMR: NovaScreen (NVS) Nuclear Receptor Binding Assay for rat Mineralocorticoid Receptor (MR) (AID 2283355)
Method in brief: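 Cell-free radioligand binding to MR in adrenalectomized rat brain supernatant, scintillation counted 24 h after dosing. Loss of signal versus DMSO baseline marks displacement. Primary screen in duplicate at 25 uM; actives retested as concentration series.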

CC(C)(C)C1CCC(=O)CC1
AC50 [1]: 25 µM (active)
outcome [2]: inactive
outcome [3]: inactive
outcome [4]: inactive
outcome [5]: inactive
outcome [6]: inactive

CCCCCCCCCCCCc1ccc(O)cc1
AC50 [1]: 10.7 µM (active)
AC50 [7]: 11 µM (active)
AC50 [3]: 2.48 µM (active)
AC50 [4]: 1.86 µM (active)
AC50 [5]: 1.14 µM (active)
AC50 [6]: 0.853 µM (active)

Nc1ccc(O)c([N+](=O)[O-])c1
outcome [1]: inactive
outcome [7]: inactive

CCCCCCOc1ccc(N)cc1
AC50 [2]: 23.9 µM (active)
outcome [3]: inactive

CC1(C)CC(O)CC(C)(C)N1[O]
outcome [8]: inactive

O=C(OCCc1ccccc1)c1ccccc1
outcome [2]: inactive
outcome [3]: inactive

N=C1C=CC(=C(c2ccc(N)cc2)c2ccc(N)cc2)C=C1
outcome [7]: inactive

CCCCCCCCCCCCCCCCCCOS(=O)(=O)O
outcome [1]: inactive
outcome [7]: inactive
outcome [2]: inactive
outcome [3]: inactive
outcome [4]: inactive
AC50 [5]: 23.7 µM (active)
outcome [6]: inactive
outcome [9]: inactive

CC(=O)OCc1ccccc1
outcome [1]: inactive
outcome [7]: inactive
outcome [2]: inactive
outcome [3]: inactive
outcome [4]: inactive
outcome [10]: inactive
outcome [5]: inactive
outcome [6]: inactive

CCCCOC(=O)CCC(C)=O
outcome [7]: inactive

c1ccc(Nc2cccc3ccccc23)cc1
outcome [1]: inactive
outcome [7]: inactive
AC50 [2]: 63.1 µM (active)
AC50 [3]: 35.2 µM (active)
AC50 [4]: 24.8 µM (active)
AC50 [5]: 47.1 µM (active)
AC50 [6]: 29.1 µM (active)

N#Cc1ccc(C2CCCc3cncn32)cc1 (stereo unspecified)
outcome [1]: inactive
AC50 [7]: 4.33 µM (active)
outcome [2]: inactive
outcome [3]: inactive

Oc1ccccc1Cc1ccccc1O
AC50 [8]: 25 µM (active)
outcome [7]: inactive
outcome [2]: inactive
outcome [3]: inactive
AC50 [4]: 23.4 µM (active)
AC50 [5]: 53.4 µM (active)
AC50 [6]: 31.6 µM (active)

O=C(O)C1CCC(C(=O)O)CC1 (stereo unspecified)
outcome [1]: inactive
outcome [2]: inactive
outcome [3]: inactive
outcome [5]: inactive
outcome [6]: inactive

C[Si]1(C)O[Si](C)(C)O[Si](C)(C)O[Si](C)(C)O[Si](C)(C)O1
AC50 [2]: 50 µM (active)
outcome [3]: inactive

O=C(Oc1ccccc1)c1ccccc1O
outcome [2]: inactive
outcome [3]: inactive

C[Si](C)(C)N[Si](C)(C)C
outcome [1]: inactive
outcome [7]: inactive
outcome [2]: inactive
outcome [3]: inactive
outcome [5]: inactive
outcome [6]: inactive

O=C(O)CCC(=O)O
outcome [2]: inactive
outcome [3]: inactive

CCC1COC(=O)O1 (stereo unspecified)
outcome [2]: inactive
outcome [3]: inactive

CC(C)(c1ccccc1)c1ccc(Nc2ccc(C(C)(C)c3ccccc3)cc2)cc1
outcome [1]: inactive
outcome [7]: inactive
outcome [2]: inactive
outcome [3]: inactive

CC(C)=CCCC(C)=CC#N
outcome [1]: inactive
outcome [7]: inactive
outcome [2]: inactive
outcome [3]: inactive

CCCCCC[C@@H](O)C/C=C\CCCCCCCC(=O)OCC(O)CO (stereo partly specified)
outcome [8]: inactive
outcome [2]: inactive
outcome [3]: inactive

CC(C)c1ccc(O)c(C(C)C)c1
outcome [1]: inactive
outcome [7]: inactive
outcome [2]: inactive
outcome [3]: inactive
outcome [4]: inactive
outcome [5]: inactive
outcome [6]: inactive

CO[Si](C)(C)OC
outcome [7]: inactive
outcome [2]: inactive
outcome [3]: inactive
outcome [4]: inactive
outcome [5]: inactive
outcome [6]: inactive

CC(C)c1cc(C(C)C)cc(C(C)C)c1
outcome [8]: inactive
outcome [2]: inactive
outcome [3]: inactive
outcome [4]: inactive
outcome [5]: inactive
outcome [6]: inactive

Cc1cc(C)n(CO)n1
outcome [7]: inactive
outcome [2]: inactive
outcome [3]: inactive

CC(=O)c1ccccc1O
outcome [2]: inactive
outcome [3]: inactive

Fc1ccc(Br)cc1
outcome [2]: inactive
outcome [3]: inactive

O=C(Nc1ccccc1)c1cc(Cl)ccc1O
outcome [1]: inactive
outcome [7]: inactive
outcome [2]: inactive
outcome [3]: inactive
AC50 [5]: 31 µM (active)
outcome [6]: inactive

CC1=CC=C(C(C)C)CC1
AC50 [2]: 31.5 µM (active)
outcome [3]: inactive

O=C(O)/C=C/c1ccccc1
AC50 [2]: 34.2 µM (active)
outcome [3]: inactive

CCCCC(CC)COC(=O)/C=C/c1ccc(OC)cc1 (stereo unspecified)
outcome [2]: inactive
outcome [3]: inactive
outcome [10]: inactive

CCC[Si](OC)(OC)OC
outcome [2]: inactive
outcome [3]: inactive
outcome [4]: inactive
outcome [10]: inactive
outcome [5]: inactive
outcome [6]: inactive

CCc1cccc(C)c1N
AC50 [2]: 74.6 µM (active)
outcome [3]: inactive
outcome [10]: inactive

CC(C)COC(=O)CC(C(=O)OCC(C)C)S(=O)(=O)O (stereo unspecified)
outcome [2]: inactive
outcome [3]: inactive
outcome [4]: inactive
outcome [5]: inactive
outcome [6]: inactive

O=C(O)CC(C(=O)O)S(=O)(=O)O (stereo unspecified)
outcome [2]: inactive
outcome [3]: inactive

Cc1c(C(=O)c2c[nH]n(C)c2=O)ccc(S(C)(=O)=O)c1C1=NOCC1
outcome [2]: inactive
outcome [3]: inactive
outcome [4]: inactive
outcome [5]: inactive
outcome [6]: inactive

CC12CCC(CC1)C(C)(C)O2
outcome [2]: inactive
outcome [3]: inactive

COc1cc(O)c(C(=O)c2ccccc2)cc1S(=O)(=O)O
outcome [2]: inactive
outcome [3]: inactive
outcome [4]: inactive
outcome [10]: inactive
outcome [5]: inactive
outcome [6]: inactive

CCCC=C(C=O)CC
outcome [2]: inactive
outcome [3]: inactive
outcome [5]: inactive
outcome [6]: inactive

CCCCOCCOC(=O)COc1ccc(Cl)cc1Cl
outcome [2]: inactive
outcome [3]: inactive
outcome [4]: inactive
outcome [5]: inactive

CCCCc1ccc(Cl)cc1
outcome [2]: inactive
outcome [3]: inactive
outcome [4]: inactive
outcome [5]: inactive
outcome [6]: inactive

NC(=O)Nc1ccccc1
outcome [2]: inactive
outcome [4]: inactive
outcome [5]: inactive
outcome [6]: inactive
outcome [9]: inactive

CCc1occc(=O)c1O
outcome [2]: inactive
outcome [3]: inactive

CC1(C)[C@@H]2CC[C@@]1(C)C(=O)C2
outcome [2]: inactive
outcome [3]: inactive
outcome [4]: inactive
outcome [5]: inactive
outcome [6]: inactive

C=C(C)C1CC=C(C)CC1 (stereo unspecified)
outcome [2]: inactive
outcome [3]: inactive

CCCCCCCCCCCCCC(=O)OC(C)C
outcome [2]: inactive
outcome [3]: inactive
outcome [4]: inactive
outcome [10]: inactive
outcome [5]: inactive

CC(C)(C)N
outcome [2]: inactive
outcome [3]: inactive

COC(=O)c1ccccc1C
outcome [2]: inactive
outcome [3]: inactive
outcome [4]: inactive
outcome [5]: inactive

CCCCCC(=O)OCC
outcome [2]: inactive
outcome [3]: inactive
outcome [4]: inactive
outcome [5]: inactive
outcome [6]: inactive

COc1ccc(C(=O)c2ccccc2)c(O)c1
AC50 [2]: 66.7 µM (active)
AC50 [3]: 58.4 µM (active)
AC50 [4]: 31 µM (active)
outcome [10]: inactive
AC50 [5]: 58.7 µM (active)
AC50 [6]: 50 µM (active)

CC(=O)/C=C/C1C(C)=CCCC1(C)C (stereo unspecified)
outcome [2]: inactive
outcome [3]: inactive

O=S(=O)(O)c1ccc(N=Nc2c(O)ccc3ccccc23)cc1
outcome [2]: inactive
outcome [3]: inactive
outcome [5]: inactive

CCC(C)(O)CCCC(C)C (stereo unspecified)
outcome [2]: inactive
outcome [3]: inactive

O=C(O)c1ccc2c(c1)C(=O)OC2=O
outcome [2]: inactive
outcome [3]: inactive
outcome [4]: inactive
outcome [5]: inactive
outcome [6]: inactive

C=C[C@@]1(C)CC(=O)[C@]2(O)[C@@]3(C)[C@@H](O)CCC(C)(C)[C@@H]3[C@H](O)[C@H](OC(C)=O)[C@@]2(C)O1
outcome [2]: inactive
outcome [3]: inactive
outcome [4]: inactive
AC50 [5]: 36.1 µM (active)
outcome [6]: inactive

Cc1ccc(C)c(OCCCC(C)(C)C(=O)O)c1
outcome [2]: inactive
outcome [3]: inactive
outcome [4]: inactive
outcome [10]: inactive
outcome [11]: inactive
outcome [5]: inactive

CCCC(CC)c1ccccc1 (stereo unspecified)
outcome [2]: inactive
outcome [3]: inactive
outcome [4]: inactive
outcome [5]: inactive
outcome [6]: inactive

CCCCCCCCCC(C)=O
outcome [2]: inactive
AC50 [3]: 68.5 µM (active)
outcome [4]: inactive
outcome [10]: inactive
outcome [5]: inactive
outcome [6]: inactive

CCCCCCCO
outcome [2]: inactive
outcome [3]: inactive
outcome [4]: inactive
outcome [5]: inactive
outcome [6]: inactive
